Laboratory results: the supplement of paper PMC6411743
± gives the standard deviation of the averaged measurements. The full data set covers some 6,200 targets. This sample favours those with the largest changes.

Compound: Nc1ncnc2c1ncn2[C@@H]1O[C@H](COP(=O)(O)OP(=O)(O)NP(=O)(O)O)[C@@H](O)[C@H]1O [adenylyl imidodiphosphate]
Assay: NP40-soluble protein abundance relative to vehicle (solubility fold change) (ratio); higher = more soluble protein in presence of AMP-PNP
How it was run: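 Eight concentrations, 0.1 to 10 mM, were tested on Jurkat crude lysate for 10 min at room temperature and then 3 min at 37 °C, in three independent experiments. The lysate was solubilised with 0.8% NP40 and benzonase, ultracentrifuged, and the supernatant TMT-labelled for LC-MS/MS. Each value is the fold change against the detergent-processed vehicle in its own replicate, from vsn-normalised intensities.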

Chain of UniProt Q9H1D9 (Q9H1D9 whole entry): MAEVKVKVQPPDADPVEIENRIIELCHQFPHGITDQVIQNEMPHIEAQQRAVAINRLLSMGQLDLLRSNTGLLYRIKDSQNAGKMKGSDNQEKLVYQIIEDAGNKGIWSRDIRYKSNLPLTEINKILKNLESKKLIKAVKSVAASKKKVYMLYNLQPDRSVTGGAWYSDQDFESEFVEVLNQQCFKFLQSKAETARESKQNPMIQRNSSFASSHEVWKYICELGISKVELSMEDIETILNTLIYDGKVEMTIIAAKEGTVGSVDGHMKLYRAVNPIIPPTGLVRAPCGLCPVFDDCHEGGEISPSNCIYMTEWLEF
Chain of UniProt Q9Y5J1 (Q9Y5J1 whole entry): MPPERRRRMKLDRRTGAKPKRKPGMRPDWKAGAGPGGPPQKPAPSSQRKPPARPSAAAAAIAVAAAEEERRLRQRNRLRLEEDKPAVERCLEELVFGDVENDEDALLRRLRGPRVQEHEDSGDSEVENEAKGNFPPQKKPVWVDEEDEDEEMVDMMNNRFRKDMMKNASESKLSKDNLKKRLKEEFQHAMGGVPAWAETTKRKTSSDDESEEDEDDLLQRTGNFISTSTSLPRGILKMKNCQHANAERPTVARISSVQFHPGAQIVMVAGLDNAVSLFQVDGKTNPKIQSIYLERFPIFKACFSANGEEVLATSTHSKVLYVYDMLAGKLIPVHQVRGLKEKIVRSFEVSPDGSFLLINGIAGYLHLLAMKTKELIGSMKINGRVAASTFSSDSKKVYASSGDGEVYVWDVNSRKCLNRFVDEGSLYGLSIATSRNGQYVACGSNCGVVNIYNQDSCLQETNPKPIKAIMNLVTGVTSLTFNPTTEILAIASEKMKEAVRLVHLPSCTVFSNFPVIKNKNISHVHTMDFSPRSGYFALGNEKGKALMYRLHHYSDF
Chain of UniProt Q9UMZ2 (Q9UMZ2 whole entry): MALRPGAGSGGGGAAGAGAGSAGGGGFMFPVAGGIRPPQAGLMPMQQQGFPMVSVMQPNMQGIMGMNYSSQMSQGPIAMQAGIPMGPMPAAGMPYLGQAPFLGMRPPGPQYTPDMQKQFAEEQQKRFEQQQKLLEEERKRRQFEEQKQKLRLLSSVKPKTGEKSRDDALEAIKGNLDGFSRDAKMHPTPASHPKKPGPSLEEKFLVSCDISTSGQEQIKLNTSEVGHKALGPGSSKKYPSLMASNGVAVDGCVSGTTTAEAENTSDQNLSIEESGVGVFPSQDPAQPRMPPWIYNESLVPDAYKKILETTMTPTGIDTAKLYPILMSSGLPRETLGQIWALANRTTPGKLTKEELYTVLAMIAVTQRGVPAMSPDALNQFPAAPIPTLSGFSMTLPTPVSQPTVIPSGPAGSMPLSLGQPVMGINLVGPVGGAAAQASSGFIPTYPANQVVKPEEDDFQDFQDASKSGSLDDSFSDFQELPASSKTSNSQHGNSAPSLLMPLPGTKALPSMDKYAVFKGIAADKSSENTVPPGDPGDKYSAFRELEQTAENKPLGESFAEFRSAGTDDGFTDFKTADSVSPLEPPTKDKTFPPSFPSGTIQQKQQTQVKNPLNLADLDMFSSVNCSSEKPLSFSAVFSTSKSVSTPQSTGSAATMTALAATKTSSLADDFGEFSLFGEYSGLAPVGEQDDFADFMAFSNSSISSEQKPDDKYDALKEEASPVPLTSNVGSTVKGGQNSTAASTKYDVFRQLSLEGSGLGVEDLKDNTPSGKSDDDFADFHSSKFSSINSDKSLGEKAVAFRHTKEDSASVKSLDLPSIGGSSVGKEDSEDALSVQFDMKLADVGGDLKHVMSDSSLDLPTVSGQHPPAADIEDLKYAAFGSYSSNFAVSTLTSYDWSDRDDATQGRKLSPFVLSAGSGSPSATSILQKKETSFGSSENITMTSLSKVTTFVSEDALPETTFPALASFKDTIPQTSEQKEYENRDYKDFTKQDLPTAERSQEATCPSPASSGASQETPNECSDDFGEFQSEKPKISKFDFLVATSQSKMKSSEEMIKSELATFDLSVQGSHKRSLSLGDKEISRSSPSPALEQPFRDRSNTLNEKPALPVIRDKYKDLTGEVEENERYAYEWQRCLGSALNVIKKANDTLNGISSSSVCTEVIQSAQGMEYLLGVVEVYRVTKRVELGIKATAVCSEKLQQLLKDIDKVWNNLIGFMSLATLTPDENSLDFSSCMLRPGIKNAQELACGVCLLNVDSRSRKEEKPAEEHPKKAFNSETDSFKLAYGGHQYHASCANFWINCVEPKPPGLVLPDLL
Chain of UniProt Q9HAB8 (Q9HAB8 whole entry): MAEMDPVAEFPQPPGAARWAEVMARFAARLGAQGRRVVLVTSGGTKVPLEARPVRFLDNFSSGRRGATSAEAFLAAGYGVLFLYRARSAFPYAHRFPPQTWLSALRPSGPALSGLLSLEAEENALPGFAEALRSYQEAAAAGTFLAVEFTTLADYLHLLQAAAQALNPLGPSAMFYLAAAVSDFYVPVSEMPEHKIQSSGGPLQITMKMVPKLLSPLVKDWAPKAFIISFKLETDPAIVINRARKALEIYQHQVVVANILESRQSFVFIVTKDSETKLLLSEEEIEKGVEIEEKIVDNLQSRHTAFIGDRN
Chain of UniProt Q9H9E1 (Q9H9E1 whole entry): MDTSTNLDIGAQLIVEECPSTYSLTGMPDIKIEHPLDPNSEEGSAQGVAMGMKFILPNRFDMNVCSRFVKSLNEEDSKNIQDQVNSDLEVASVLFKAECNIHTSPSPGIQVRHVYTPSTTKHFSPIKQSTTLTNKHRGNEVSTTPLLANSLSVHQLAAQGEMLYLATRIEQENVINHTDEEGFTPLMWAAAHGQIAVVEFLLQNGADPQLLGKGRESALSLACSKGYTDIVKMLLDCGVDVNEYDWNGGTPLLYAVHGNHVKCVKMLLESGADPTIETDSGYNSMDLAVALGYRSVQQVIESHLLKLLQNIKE
Chain of UniProt Q9NQC3 (Q9NQC3 whole entry): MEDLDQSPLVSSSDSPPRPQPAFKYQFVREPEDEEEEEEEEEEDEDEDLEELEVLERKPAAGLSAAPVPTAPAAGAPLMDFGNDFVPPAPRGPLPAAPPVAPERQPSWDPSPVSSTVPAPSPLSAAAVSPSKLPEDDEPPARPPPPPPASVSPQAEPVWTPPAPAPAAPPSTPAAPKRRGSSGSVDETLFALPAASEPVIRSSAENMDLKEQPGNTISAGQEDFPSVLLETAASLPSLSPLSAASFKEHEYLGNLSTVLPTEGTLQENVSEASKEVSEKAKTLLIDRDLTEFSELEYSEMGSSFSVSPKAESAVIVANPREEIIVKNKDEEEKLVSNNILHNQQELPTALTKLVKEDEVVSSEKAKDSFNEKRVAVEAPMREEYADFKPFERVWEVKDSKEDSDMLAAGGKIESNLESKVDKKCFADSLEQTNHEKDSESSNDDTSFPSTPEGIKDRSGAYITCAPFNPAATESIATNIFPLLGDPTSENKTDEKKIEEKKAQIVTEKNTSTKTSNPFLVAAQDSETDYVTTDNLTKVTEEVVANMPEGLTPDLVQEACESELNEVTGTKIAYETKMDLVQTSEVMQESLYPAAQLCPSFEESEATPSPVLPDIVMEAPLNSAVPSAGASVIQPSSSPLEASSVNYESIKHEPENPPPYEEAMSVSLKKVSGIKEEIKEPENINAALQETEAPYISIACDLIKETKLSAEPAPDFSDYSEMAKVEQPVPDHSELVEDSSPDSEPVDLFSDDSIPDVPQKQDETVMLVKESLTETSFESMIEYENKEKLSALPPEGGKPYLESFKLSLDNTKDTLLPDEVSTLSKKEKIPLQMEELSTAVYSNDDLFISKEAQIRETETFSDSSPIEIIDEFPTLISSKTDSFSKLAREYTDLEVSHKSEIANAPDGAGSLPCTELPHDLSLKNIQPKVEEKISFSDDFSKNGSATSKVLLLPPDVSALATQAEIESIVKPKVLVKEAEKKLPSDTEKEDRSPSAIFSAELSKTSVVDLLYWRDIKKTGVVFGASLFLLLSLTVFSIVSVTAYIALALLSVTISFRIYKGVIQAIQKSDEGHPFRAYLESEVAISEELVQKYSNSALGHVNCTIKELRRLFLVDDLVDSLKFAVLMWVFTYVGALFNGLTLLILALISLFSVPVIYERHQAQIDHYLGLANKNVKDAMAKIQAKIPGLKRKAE
Chain of UniProt Q96FS4 (Q96FS4 whole entry): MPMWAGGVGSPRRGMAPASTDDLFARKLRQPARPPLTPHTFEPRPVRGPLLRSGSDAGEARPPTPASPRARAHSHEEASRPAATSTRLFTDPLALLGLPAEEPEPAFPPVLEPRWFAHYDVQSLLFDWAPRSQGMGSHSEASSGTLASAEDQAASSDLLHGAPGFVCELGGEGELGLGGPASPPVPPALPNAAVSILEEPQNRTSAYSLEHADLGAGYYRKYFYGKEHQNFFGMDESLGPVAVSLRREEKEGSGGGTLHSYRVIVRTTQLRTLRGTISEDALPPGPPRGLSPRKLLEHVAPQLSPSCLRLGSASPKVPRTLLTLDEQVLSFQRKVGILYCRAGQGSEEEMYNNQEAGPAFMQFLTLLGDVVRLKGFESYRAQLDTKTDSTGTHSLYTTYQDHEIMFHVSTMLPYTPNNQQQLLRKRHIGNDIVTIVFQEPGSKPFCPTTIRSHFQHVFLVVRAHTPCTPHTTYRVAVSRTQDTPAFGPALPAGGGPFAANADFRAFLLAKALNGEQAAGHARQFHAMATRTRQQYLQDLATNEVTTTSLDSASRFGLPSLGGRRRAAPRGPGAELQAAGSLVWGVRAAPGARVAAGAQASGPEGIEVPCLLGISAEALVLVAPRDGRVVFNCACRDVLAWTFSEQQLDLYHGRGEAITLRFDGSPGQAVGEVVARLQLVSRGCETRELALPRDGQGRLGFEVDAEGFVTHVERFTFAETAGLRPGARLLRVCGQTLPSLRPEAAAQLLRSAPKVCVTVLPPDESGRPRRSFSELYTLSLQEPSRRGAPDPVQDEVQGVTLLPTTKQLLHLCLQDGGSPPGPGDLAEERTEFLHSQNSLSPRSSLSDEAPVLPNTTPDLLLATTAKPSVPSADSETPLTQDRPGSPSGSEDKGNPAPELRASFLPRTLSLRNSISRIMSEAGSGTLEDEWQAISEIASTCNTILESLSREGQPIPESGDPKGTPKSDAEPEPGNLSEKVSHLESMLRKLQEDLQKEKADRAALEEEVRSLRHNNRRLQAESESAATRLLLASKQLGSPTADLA

Target	NP40-soluble protein abundance (concentration: 1mM)	NP40-soluble protein abundance (concentration: 2mM)	NP40-soluble protein abundance (concentration: 4mM)	NP40-soluble protein abundance (concentration: 6mM)	NP40-soluble protein abundance (concentration: 8mM)	NP40-soluble protein abundance (concentration: 10mM)
MRPL53 (UniProt Q96EL3)	0.987 ± 0.06	1.01 ± 0.023	0.986 ± 0.061	0.98 ± 0.045	1 ± 0.063	1 ± 0.066
WDR3 (UniProt Q9UNX4)	1.07 ± 0.015	1.09 ± 0.1	1.33 ± 0.039	1.55 ± 0.026	1.8 ± 0.064	1.78 ± 0.15
CISD1 (UniProt Q9NZ45)	1 ± 0.047	1.04 ± 0.046	1 ± 0.04	0.992 ± 0.039	1.02 ± 0.0018	0.968 ± 0.051
ANKRA2 (UniProt Q9H9E1)	0.912 ± 0.057	0.91 ± 0.023	0.911 ± 0.025	0.97 ± 0.087	0.99 ± 0.058	0.963 ± 0.05
NOP58 (UniProt Q9Y2X3)	1.11 ± 0.021	1.17 ± 0.013	1.17 ± 0.014	1.24 ± 0.054	1.32 ± 0.033	1.46 ± 0.057
UniProt Q9ULE6	0.981 ± 0.025	0.96 ± 0.013	1.01 ± 0.02	0.959 ± 0.027	0.957 ± 0.016	0.944 ± 0.025
POLR3F (UniProt Q9H1D9)	0.959 ± 0.035	0.97 ± 0.08	0.962 ± 0.042	1.04 ± 0.062	1.03 ± 0.077	1.02 ± 0.087
UTP18 (UniProt Q9Y5J1)	1.05 ± 0.029	1.07 ± 0.048	1.1 ± 0.044	1.23 ± 0.028	1.28 ± 0.062	1.36 ± 0.05
ATAD5 (UniProt Q96QE3)	1.03 ± 0.026	1.05 ± 0.046	1.08 ± 0.028	1.08 ± 0.031	1.08 ± 0.022	1.12 ± 0.045
UniProt Q9BQ39|A0A087WVC1	1.22 ± 0.068	1.27 ± 0.062	1.35 ± 0.023	1.43 ± 0.04	1.52 ± 0.097	1.5 ± 0.14
UniProt Q9Y5B6|Q9Y5B6-2	1.03 ± 0.048	1.05 ± 0.017	1.07 ± 0.057	1.06 ± 0.051	1.07 ± 0.049	1.14 ± 0.053
UniProt Q9H668	0.991 ± 0.028	0.97 ± 0.028	0.985 ± 0.027	0.995 ± 0.018	0.985 ± 0.044	0.963 ± 0.024
UniProt Q9UMZ2|Q9UMZ2-5|Q9UMZ2-9	1.02 ± 0.035	1.05 ± 0.064	1.03 ± 0.031	0.978 ± 0.035	0.955 ± 0.021	0.981 ± 0.037
UniProt Q9UM21	1.02 ± 0.058	0.987 ± 0.034	0.981 ± 0.023	1 ± 0.071	1 ± 0.043	0.991 ± 0.023
PPCS (UniProt Q9HAB8)	1.03 ± 0.033	0.981 ± 0.038	1.01 ± 0.028	1.03 ± 0.02	1.03 ± 0.026	1.04 ± 0.021
SIPA1 (UniProt Q96FS4)	1.01 ± 0.037	1.013 ± 0.003	1.03 ± 0.025	1.05 ± 0.029	1.03 ± 0.036	1.04 ± 0.02
UniProt Q9UIG0|Q9UIG0-2	1.04 ± 0.048	1.08 ± 0.055	1.11 ± 0.046	1.23 ± 0.074	1.3 ± 0.11	1.45 ± 0.16
UniProt Q9P2R7|Q9P2R7-2	0.9771 ± 0.0078	0.943 ± 0.027	0.938 ± 0.011	0.977 ± 0.032	0.958 ± 0.012	0.969 ± 0.049
UniProt Q9Y320|Q9Y320-2	0.936 ± 0.038	0.89 ± 0.056	0.918 ± 0.036	0.952 ± 0.048	0.962 ± 0.04	0.95 ± 0.039
ISCU (UniProt Q9H1K1)	1.01 ± 0.039	1.06 ± 0.018	0.987 ± 0.043	0.969 ± 0.03	0.96 ± 0.054	0.958 ± 0.047
RTN4 (UniProt Q9NQC3)	1.05 ± 0.014	1.07 ± 0.057	1.04 ± 0.028	1.02 ± 0.014	1.01 ± 0.032	1.03 ± 0.065
UniProt Q96K49|Q96K49-2	0.99 ± 0.013	1.01 ± 0.027	0.984 ± 0.026	0.9718 ± 0.005	0.9653 ± 0.0019	0.9716 ± 0.0066
UniProt Q9HC36	1.05 ± 0.047	1.1 ± 0.088	1.23 ± 0.12	1.37 ± 0.18	1.51 ± 0.22	1.6 ± 0.28
UniProt Q9HCJ0|Q9HCJ0-2	1.043 ± 0.0013	1.033 ± 0.0035	1.01 ± 0.013	1.01 ± 0.022	1 ± 0.016	1.02 ± 0.02
UniProt Q9Y4E8|Q9Y4E8-3	0.967 ± 0.013	0.963 ± 0.032	1.02 ± 0.041	1 ± 0.048	0.993 ± 0.065	1.01 ± 0.027
UniProt Q9NVI7-2	1.08 ± 0.075	1.05 ± 0.073	1.14 ± 0.18	1.29 ± 0.18	1.38 ± 0.24	1.44 ± 0.32
UniProt Q96JP5|A0A0A6YYC7|Q96JP5-2	1.01 ± 0.017	1.05 ± 0.03	1.01 ± 0.021	1.04 ± 0.068	0.987 ± 0.057	1.01 ± 0.046
WDR12 (UniProt Q9GZL7)	0.997 ± 0.017	0.928 ± 0.082	0.979 ± 0.011	1 ± 0.028	0.999 ± 0.016	0.94 ± 0.033
THOC3 (UniProt Q96J01)	1.07 ± 0.069	1.1 ± 0.075	1.17 ± 0.15	1.24 ± 0.16	1.3 ± 0.23	1.34 ± 0.27
